# Data reported in the supplement of paper PMC8728848.
# This is one part of a sample in which the strongest signals are shown more often than they occur.
# B1: PRKCE (Homo sapiens), Q02156 (protein)
# chain: MVVFNGLLKIKICEAVSLKPTAWSLRHAVGPRPQTFLLDPYIALNVDDSRIGQTATKQKTNSPAWHDEFVTDVCNGRKIELAVFHDAPIGYDDFVANCTIQFEELLQNGSRHFEDWIDLEPEGRVYVIIDLSGSSGEAPKDNEERVFRERMRPRKRQGAVRRRVHQVNGHKFMATYLRQPTYCSHCRDFIWGVIGKQGYQCQVCTCVVHKRCHELIITKCAGLKKQETPDQVGSQRFSVNMPHKFGIHNYKVPTFCDHCGSLLWGLLRQGLQCKVCKMNVHRRCETNVAPNCGVDARGIAKVLADLGVTPDKITNSGQRRKKLIAGAESPQPASGSSPSEEDRSKSAPTSPCDQEIKELENNIRKALSFDNRGEEHRAASSPDGQLMSPGENGEVRQGQAKRLGLDEFNFIKVLGKGSFGKVMLAELKGKDEVYAVKVLKKDVILQDDDVDCTMTEKRILALARKHPYLTQLYCCFQTKDRLFFVMEYVNGGDLMFQIQRSRKFDEPRSRFYAAEVTSALMFLHQHGVIYRDLKLDNILLDAEGHCKLADFGMCKEGILNGVTTTTFCGTPDYIAPEILQELEYGPSVDWWALGVLMYEMMAGQPPFEADNEDDLFESILHDDVLYPVWLSKEAVSILKAFMTKNPHKRLGCVASQNGEDAIKQHPFFKEIDWVLLEQKKIKPPFKPRIKTKRDVNNFDQDFTREEPVLTLVDEAIVKQINQEEFKGFSYFGEDLMP
# Assays:
# Assay in all cases: glycan array binding signal (z-score within array); higher = stronger binding
# Conditions in all cases: glycan notation: IUPAC condensed, linker removed
# [1] = molecular target: Fuc(a1-2)Gal(b1-3)GalNAc(b1-4)[Neu5Ac(a2-3)]Gal(b1-4)Glc
# Procedure, shortened: (§1)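 Glycan array data were curated from 3228 arrays in the Consortium for Functional Glycomics database and kept only where the protein sequence was available. Glycan names were converted to IUPAC-condensed notation, and columns mapping to the same glycan were averaged. The binding signal is a within-array Z-score, averaged across arrays of the same protein sequence at different concentrations or buffers and across linkers. Negative Z-scores can be read as non-binding.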
# [2] = molecular target: Fuc(a1-2)Gal(b1-3)[Fuc(a1-4)]GlcNAc
# Procedure, shortened: as §1
# [3] = molecular target: Fuc(a1-2)Gal(b1-3)[Fuc(a1-4)]GlcNAc(b1-2)Man(a1-3)[Fuc(a1-2)Gal(b1-3)[Fuc(a1-4)]GlcNAc(b1-2)Man(a1-6)]Man(b1-4)GlcNAc(b1-4)GlcNAc
# Procedure, shortened: as §1
# Fuc(a1-2)Gal(b1-4)Glc6S = molecular target: Fuc(a1-2)Gal(b1-4)Glc6S
# Procedure, shortened: as §1
# [4] = molecular target: Fuc(a1-2)Gal(b1-4)GlcNAc(b1-3)Gal(b1-4)GlcNAc(b1-3)Gal(b1-4)GlcNAc
# Procedure, shortened: as §1
# [5] = molecular target: Fuc(a1-2)Gal(b1-4)[Fuc(a1-3)]GlcNAc(b1-3)[Neu5Ac(a2-6)Gal(b1-4)GlcNAc(b1-6)]Gal(b1-4)Glc
# Procedure, shortened: as §1
# [6] = molecular target: Fuc(a1-2)Gal6S(b1-4)Glc6S
# Procedure, shortened: as §1
# [7] = molecular target: Fuc(a1-2)[Gal(a1-3)]Gal(b1-3)GlcNAc
# Procedure, shortened: as §1
# [8] = molecular target: Fuc(a1-2)[Gal(a1-3)]Gal(b1-3)GlcNAc(b1-3)GalNAc
# Procedure, shortened: as §1
# [9] = molecular target: Fuc(a1-2)[Gal(a1-3)]Gal(b1-4)GlcNAc(b1-2)Man(a1-3)[Fuc(a1-2)[Gal(a1-3)]Gal(b1-4)GlcNAc(b1-2)Man(a1-6)]Man(b1-4)GlcNAc(b1-4)GlcNAc
# Procedure, shortened: as §1
# [10] = molecular target: Fuc(a1-2)[Gal(a1-3)]Gal(b1-4)GlcNAc(b1-6)GalNAc
# Procedure, shortened: as §1
# [11] = molecular target: Fuc(a1-2)[GalNAc(a1-3)]Gal(b1-3)GlcNAc
# Procedure, shortened: as §1
# [12] = molecular target: Fuc(a1-3)[Gal(b1-4)]GlcNAc(b1-4)Gal(b1-4)[Fuc(a1-3)]GlcNAc(b1-4)Gal(b1-4)[Fuc(a1-3)]GlcNAc
# Procedure, shortened: as §1
# Gal(a1-2)Gal = molecular target: Gal(a1-2)Gal
# Procedure, shortened: as §1
# Gal(b1-3)GalNAc = molecular target: Gal(b1-3)GalNAc
# Procedure, shortened: as §1
# Gal(b1-3)GlcNAc = molecular target: Gal(b1-3)GlcNAc
# Procedure, shortened: as §1
# [13] = molecular target: Gal(b1-3)GlcNAc(b1-3)Gal(b1-4)GlcNAc(b1-6)[Gal(b1-3)GlcNAc(b1-3)]Gal(b1-4)Glc
# Procedure, shortened: as §1
# [14] = molecular target: Gal(b1-3)GlcNAc(b1-3)Gal(b1-4)[Fuc(a1-3)]GlcNAc(b1-6)[Gal(b1-3)GlcNAc(b1-3)]Gal(b1-4)Glc
# Procedure, shortened: as §1
# [15] = molecular target: Gal(b1-4)GalNAc(b1-3)[Fuc(a1-2)]Gal(b1-4)GlcNAc
# Procedure, shortened: as §1
# [16] = molecular target: Gal(b1-4)GlcNAc(b1-2)Man(a1-3)[Gal(b1-4)GlcNAc(b1-2)][GlcNAc(b1-4)]Man(b1-4)GlcNAc(b1-4)GlcNAc
# Procedure, shortened: as §1
# [17] = molecular target: Gal(b1-4)GlcNAc(b1-2)Man(a1-3)[GlcNAc(b1-2)Man(a1-6)]Man(b1-4)GlcNAc(b1-4)GlcNAc
# Procedure, shortened: as §1
# [18] = molecular target: Gal(b1-4)GlcNAc(b1-2)Man(a1-6)Man(b1-4)GlcNAc(b1-4)GlcNAc
# Procedure, shortened: as §1
# [19] = molecular target: Gal(b1-4)GlcNAc(b1-2)Man(a1-6)[GlcNAc(b1-2)Man(a1-3)]Man(b1-4)GlcNAc(b1-4)GlcNAc
# Procedure, shortened: as §1
# [20] = molecular target: Gal(b1-4)GlcNAc(b1-3)Gal(b1-4)GlcNAc
# Procedure, shortened: as §1
# [21] = molecular target: Gal(b1-4)GlcNAc(b1-3)Gal(b1-4)GlcNAc(b1-3)Gal(b1-4)GlcNAc
# Procedure, shortened: as §1
# [22] = molecular target: Gal(b1-4)GlcNAc(b1-3)Gal(b1-4)[Fuc(a1-3)GlcNAc(b1-6)]Gal(b1-4)Glc
# Procedure, shortened: as §1
# Gal3S(b1-4)GlcNAc6S = molecular target: Gal3S(b1-4)GlcNAc6S
# Procedure, shortened: as §1
# Gal3S4S(b1-4)GlcNAc = molecular target: Gal3S4S(b1-4)GlcNAc
# Procedure, shortened: as §1
# Gal6S(b1-4)GlcNAc6S = molecular target: Gal6S(b1-4)GlcNAc6S
# Procedure, shortened: as §1
# [23] = molecular target: GalNAc(b1-3)Gal(a1-4)Gal(b1-4)GlcNAc(b1-3)Gal(b1-4)Glc
# Procedure, shortened: as §1
# GalNAc4S6S(b1-4)GlcNAc = molecular target: GalNAc4S6S(b1-4)GlcNAc
# Procedure, shortened: as §1
# GlcA(b1-3)GlcNAc = molecular target: GlcA(b1-3)GlcNAc
# Procedure, shortened: as §1
# [24] = molecular target: GlcNAc(b1-3)[GlcNAc(b1-4)][GlcNAc(b1-6)]GlcNAc
# Procedure, shortened: as §1
# Kdn(a2-3)Gal(b1-3)GalNAc = molecular target: Kdn(a2-3)Gal(b1-3)GalNAc
# Procedure, shortened: as §1
# Kdn(a2-3)Gal(b1-3)GlcNAc = molecular target: Kdn(a2-3)Gal(b1-3)GlcNAc
# Procedure, shortened: as §1
# [25] = molecular target: Neu5Ac(a2-3)Gal(b1-3)GalNAc6S
# Procedure, shortened: as §1
# [26] = molecular target: Neu5Ac(a2-3)Gal(b1-4)GlcNAc(b1-2)Man(a1-3)[Neu5Ac(a2-3)Gal(b1-4)GlcNAc(b1-2)Man(a1-6)]Man(b1-4)GlcNAc(b1-4)[Fuc(a1-6)]GlcNAc
# Procedure, shortened: as §1
# [27] = molecular target: Neu5Ac(a2-3)Gal(b1-4)GlcNAc(b1-3)Gal(b1-4)[Fuc(a1-3)]GlcNAc
# Procedure, shortened: as §1
# [28] = molecular target: Neu5Ac(a2-6)Gal(b1-4)GlcNAc(b1-2)Man(a1-3)[Gal(b1-4)GlcNAc(b1-2)Man(a1-6)]Man(b1-4)GlcNAc(b1-4)GlcNAc
# Procedure, shortened: as §1
# [29] = molecular target: Neu5Ac(a2-6)Gal(b1-4)GlcNAc(b1-2)Man(a1-3)[GlcNAc(b1-2)Man(a1-6)]Man(b1-4)GlcNAc(b1-4)GlcNAc
# Procedure, shortened: as §1
# [30] = molecular target: Neu5Ac(a2-6)GlcNAc(b1-4)GlcNAc
# Procedure, shortened: as §1
# [31] = molecular target: Neu5Ac(b2-6)Gal(b1-4)GlcNAc
# Procedure, shortened: as §1
# Neu5Gc(a2-6)GalNAc = molecular target: Neu5Gc(a2-6)GalNAc
# Procedure, shortened: as §1
binder,measurement,setting,value
B1,glycan array binding signal (z-score),[1],-0.414
same,glycan array binding signal (z-score),[2],-0.08
same,glycan array binding signal (z-score),[3],3.82
same,glycan array binding signal (z-score),Fuc(a1-2)Gal(b1-4)Glc6S,0.01
same,glycan array binding signal (z-score),[4],-0.376
same,glycan array binding signal (z-score),[5],-0.275
same,glycan array binding signal (z-score),[6],3.89
same,glycan array binding signal (z-score),[7],-0.168
same,glycan array binding signal (z-score),[8],0.498
same,glycan array binding signal (z-score),[9],-0.355
same,glycan array binding signal (z-score),[10],4.32
same,glycan array binding signal (z-score),[11],-0.107
same,glycan array binding signal (z-score),[12],-0.315
same,glycan array binding signal (z-score),Gal(a1-2)Gal,0.035
same,glycan array binding signal (z-score),Gal(b1-3)GalNAc,-0.389
same,glycan array binding signal (z-score),Gal(b1-3)GlcNAc,-0.364
same,glycan array binding signal (z-score),[13],-0.234
same,glycan array binding signal (z-score),[14],-0.277
same,glycan array binding signal (z-score),[15],0.061
same,glycan array binding signal (z-score),[16],-0.146
same,glycan array binding signal (z-score),[17],2.61
same,glycan array binding signal (z-score),[18],-0.31
same,glycan array binding signal (z-score),[19],1.3
same,glycan array binding signal (z-score),[20],-0.365
same,glycan array binding signal (z-score),[21],0.155
same,glycan array binding signal (z-score),[22],-0.176
same,glycan array binding signal (z-score),Gal3S(b1-4)GlcNAc6S,6.34
same,glycan array binding signal (z-score),Gal3S4S(b1-4)GlcNAc,8.77
same,glycan array binding signal (z-score),Gal6S(b1-4)GlcNAc6S,3.2
same,glycan array binding signal (z-score),[23],-0.217
same,glycan array binding signal (z-score),GalNAc4S6S(b1-4)GlcNAc,-0.211
same,glycan array binding signal (z-score),GlcA(b1-3)GlcNAc,-0.247
same,glycan array binding signal (z-score),[24],4.39
same,glycan array binding signal (z-score),Kdn(a2-3)Gal(b1-3)GalNAc,-0.132
same,glycan array binding signal (z-score),Kdn(a2-3)Gal(b1-3)GlcNAc,-0.38
same,glycan array binding signal (z-score),[25],-0.364
same,glycan array binding signal (z-score),[26],-0.386
same,glycan array binding signal (z-score),[27],-0.192
same,glycan array binding signal (z-score),[28],0.571
same,glycan array binding signal (z-score),[29],3.58
same,glycan array binding signal (z-score),[30],-0.318
same,glycan array binding signal (z-score),[31],-0.121
same,glycan array binding signal (z-score),Neu5Gc(a2-6)GalNAc,-0.342
